Compound activity deposited in PubChem by National Center for Advancing Translational Sciences (NCATS).
FLuc modulator = counter-screen for miR-21 project: firefly luciferase inhibitors or activators. P08659. purified FLuc, Km substrates, luminescence inhibition. 6.9% of 360,000 active. Potency, µM (highest dose often 57.5 µM), for inactives: at the top dose activity change, negative = inhibition, actives largely listed as inhibitors;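 also: plate controls were vehicle for no effect and reference inhibitor for full effect; nearly all actives have a fitted effect of over 55% in size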
Target sequence (P08659 whole entry, looked up): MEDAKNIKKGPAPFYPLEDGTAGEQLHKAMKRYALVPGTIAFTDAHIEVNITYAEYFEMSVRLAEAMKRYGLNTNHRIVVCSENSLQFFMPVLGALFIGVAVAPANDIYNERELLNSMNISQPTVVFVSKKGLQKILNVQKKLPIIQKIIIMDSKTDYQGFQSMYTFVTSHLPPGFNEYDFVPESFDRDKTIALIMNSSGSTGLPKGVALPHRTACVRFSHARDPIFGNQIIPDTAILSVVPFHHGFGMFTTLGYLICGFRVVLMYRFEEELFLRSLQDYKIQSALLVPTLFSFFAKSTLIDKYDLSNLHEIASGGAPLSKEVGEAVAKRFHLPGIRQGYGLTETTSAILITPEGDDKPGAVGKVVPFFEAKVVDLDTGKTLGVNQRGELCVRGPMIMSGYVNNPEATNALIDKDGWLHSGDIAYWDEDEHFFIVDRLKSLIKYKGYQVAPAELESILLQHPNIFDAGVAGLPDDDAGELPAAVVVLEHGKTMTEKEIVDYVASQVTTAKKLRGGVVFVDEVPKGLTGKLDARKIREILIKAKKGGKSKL
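Purified P. pyralis luciferase (10nM final) with 10uM D-luciferin and 10uM ATP (Km levels) in 50mM Tris acetate pH 7.5, 10mM Mg acetate, 0.01% Tween-20, 0.05% BSA; qHTS 6-point titration, ~60 µM downward; luminescence read.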
NPC1 prom act = NPC1 promoter activation | 2.4% of 320,000 active | Huh7 NPC1 promoter luciferase reporter, 24 h | Potency, µM (highest dose often 9.22 µM), inactives show at the top dose activation, most hits filed as activators; also: % of control where 0% means no effect; nearly all actives have a fitted effect of over 60% in size
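Compounds in DMSO were transferred onto Huh7 NPC1-luciferase reporter cells pre-incubated 2 h; after 24 h at 37 °C, Amplite reagent was dispensed and luminescence recorded 10 min later.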
ELG1 genotoxic = genotoxicity induction in ELG1-luciferase HEK293T cells; HEK293T ELG1-luciferase reporter, luminescence, 16 h; Potency, µM (titrated, usually from 46 µM), inactives show at the highest dose activity change, positive = activation, actives largely listed as activators; 1.3% of 330,000 active; AID 504466; also: % of control where 0% means no effect; nearly all actives have a fitted effect of over 60% in size
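Screening used a luciferase reporter fused to human ELG1 in HEK293T cells. Luminescence was read on a CCD plate imager after 16 hr exposure and 30 min ONE-Glo incubation.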
SMN2 splice up = increases expression of the SMN2 splice variant | 2.8% of 210,000 active | Potency, µM (top dose mostly 46.1 µM), inactives show at the highest dose activity change, positive = activation, hits mostly activators | HEK293 SMN2-luciferase splicing reporter, luminescence, 30-36 h | AID 1458; also: % of control where 0% means no effect; nearly all actives have a fitted effect of over 55% in size
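HEK293 cells carry an SMN2 minigene-luciferase reporter in which exon 7 inclusion puts luciferase in frame. Cells were seeded at 2000 cells/well, attached for 10-12 hours, then exposed to compounds for 30-36 hours at 37C before ONE-Glo luminescence.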
Luc counter = counter-screen: inhibitors of Kinase-Glo firefly luciferase; Q27757; Kinase-Glo luciferase, ATP luminescence, 8 min; Potency, µM (highest dose often 38.3 µM), for the others: at the top dose activity change, negative = inhibition, actives largely listed as inhibitors; 0.28% of 200,000 active; AID 1379; also: % is scaled to controls: 0 for no effect and ±100 for the full control effect; nearly all actives have a fitted effect of over 60% in size
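Compounds were added to a substrate mix at pH 7.2 (50 mM imidazole, 10 uM ATP, within the enzyme's linear range), followed by Kinase-Glo detection reagent; luminescence was measured after 8 minutes at ambient temperature.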
Rab9 promoter act = activators of Rab9 promoter. Huh7 Rab9 promoter-luciferase reporter, luminescence, 24 h. 2.8% of 320,000 active. Potency, µM (highest dose often 9.22 µM), inactives show at the highest dose activation, negative = inhibition, actives largely listed as activators; also: % of control where 0% means no effect; nearly all actives have a fitted effect of over 60% in size
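Luciferase signal after 10 min detection reagent at ambient indicates Rab9 promoter upregulation; stably transfected Huh7 cells were treated 24 h with compound in DMSO at 37 °C, 5% CO2.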
The depositor's hits bear a star; ? = inconclusive; / = no result given; [ ] = remark or other dose. Hits are enriched below; roughly 7.5% of the tested compounds scored in any of these assays. Calls follow the shape of the dose curve; as a rule, active = well fitted curve in the direction sought with a large enough effect; inconclusive = small, poorly fitted or top-dose-only effect, or another doubt; inactive = no such curve, though single readings can be large; an effect the other way counts as inactive or inconclusive. Potency is read from the fitted curve at half-maximal effect.

SMILES | FLuc modulator | NPC1 prom act | ELG1 genotoxic | SMN2 splice up | Luc counter | Rab9 promoter act
CCC(=O)Nc1ccc(Br)cn1 | 1.5% | -3.3% | -2.8% | / | -1.9% | -8.3%
C[N+]1(C)CCO[C@](O)(c2ccccc2)C1 | / | / | / | -22.3%[9.22 µM] | -4.0%[7.66 µM] | /
C/C(=N/NC(=O)c1ccc(Br)o1)c1cccc(NC(=O)c2ccc(C)o2)c1 | 10.7µM* | 0.9% | -2.3% | 13.1% | 0.2% | 12.8%
O=C(Nc1ccc(F)cc1F)c1noc2c1CCc1ccccc1-2 | ? | / | / | 11.2µM* | / | /
COc1ccc(-c2nc3ccccc3n2Cc2ccccc2)cc1 | ? | -1.0% | 2.2% | -29.7% | 7.2% | 5.5%
O=C(NCCCCNC(=O)c1ccc(F)cc1)c1ccc(F)cc1 | 1.1% | -2.9% | 3.4% | / | / | 3.0%
Cc1nc2nc(NCc3ccc(Br)cc3)[nH]n2c(=O)c1Cc1ccccc1 | ? | / | / | 12.7% | / | /
Cc1ccc(C)c(CNC(=O)CN2C(=O)CSc3ccc(S(=O)(=O)N(C)C)cc32)c1 | -15.9% | / | / | / | / | /
O=C(N/N=C/c1cn(-c2cccs2)nc1-c1ccccc1)c1ccc(O)cc1 | 4.26µM* | 7.0% | -19.1% | ? | -20.1% | 3.6%
CCc1ccc(NC(=O)c2cc(C)no2)cc1 | 12µM* | ? | ? | / | / | ?
O=C(O)CNC(=O)c1ccccc1 | 0.6% | 1.9% | -5.6% | / | -2.8%[39.9 µM] | -7.2%
COc1ccc2oc(=N)c(C(=O)Nc3cccc(C)c3C)cc2c1 | 0.757µM* | 2.24µM* | ? | / | / | 4.47µM*
COc1ccc(/C=C/c2nc3ccccc3n2C)cc1 | 0.135µM* | ? | ? | 0.316µM* | 2.82µM* | ?
O=C(NCc1cccs1)c1ccc(N2CCCCC2)nc1 | 21.3µM* | / | / | ? | -8.7% | /
CCN1CCN(C(=O)C2CCC(CNS(=O)(=O)c3ccccc3)CC2)CC1 (centres undefined) | 1.8% | -1.8% | -5.6% | 4.8% | -3.5% | -2.1%
COc1ccccc1NC(=O)C[n+]1ccccc1C | 3.5% | -2.0% | 3.6% | / | / | 0.8%
CSC(=NC#N)N1CCN(c2ccc([N+](=O)[O-])cc2)CC1 | -1.9% | -1.3% | -3.2% | -27.3% | 4.5% | 27.1%
c1ccc(-c2cc(-c3ccccc3)c3c(n2)-c2ccccc2OC3)cc1 | ? | / | / | -4.1% | / | /
CC(=O)c1cccc(NC(=O)CCc2c(C)nc3nc(CN)nn3c2C)c1 | -0.4% | / | / | -3.7% | / | /
Cn1ncc(Cl)c1C(=O)N1CCN(c2ncccn2)CC1 | -1.3% | -7.8% | 0.3% | 6.4% | 2.0% | -13.4%
O=C(CSC(=S)N1CCCC1)c1ccccc1 | 1.07µM* | 0.631µM* | 0.58µM* | / | / | 0.398µM*
CCc1cccc(C)c1NC(=O)c1cc(S(=O)(=O)N2CCN(c3ccccc3)CC2)ccc1F | -2.8% | / | / | / | / | /
CCCCC(=O)OCC(=O)c1[nH]c(C)c(C(=O)OCC)c1C | 1.9µM* | 0.1% | 12.4% | 27.4% | -5.1% | -1.5%
CC(=O)Oc1c(Br)cc(N(C(C)=O)S(=O)(=O)c2ccccc2)c2ccccc12 | -12.9% | 3.3% | -17.4% | / | / | 19.9%
CC(=O)Nc1c(C)nn(-c2ccccc2)c1N1CCC(C(=O)Nc2ccc(C)cc2Cl)CC1 | -8.7% | / | / | / | / | /
SMILES | FLuc modulator | NPC1 prom act | ELG1 genotoxic | SMN2 splice up | Luc counter | Rab9 promoter act
Cc1cc(C)c2nc(NC(=O)c3ccc(OCC4CCCO4)cc3)sc2c1 (centres undefined) | 10.7µM* | -17.6% | -3.5% | -59.0% | 0.7% | -24.9%
COc1cc2cc(C(=O)Nc3ccc4c(c3)OCCO4)[nH]c2cc1OC | 12µM* | 29.2% | ? | / | / | 14.7%
COc1ccc(Cn2c(-c3ccco3)nc3oc4cc(OC)ccc4c(=O)c3c2=O)cc1 | ? | 3.16µM* | ? | 3.8% | -9.1% | 3.98µM*
COc1cc(CN(C(=O)c2cc3ccccc3oc2=O)C2CCS(=O)(=O)C2)cc(OC)c1OC (centres undefined) | -16.5% | -1.0% | 2.9% | 2.4% | / | -0.4%
O=C(Oc1ccc(Cl)cc1)c1ccc(COC(=O)c2cnccn2)cc1 | 12µM* | -5.1% | 9.3% | 12.5% | 0.4% | -3.5%
Cc1ccc(SCCN2CCN(C)CC2)cc1 | 5.0% | -0.8% | -4.4% | / | / | 11.2%
CCCOc1ccc(/C=N/Nc2ccc(C(=O)O)cc2)c(OCCC)c1 | 5.36µM* | 8.4% | ? | -8.2% | -0.3% | ?
O=C(CSc1nnc(CNC(=O)c2ccccc2)o1)Nc1ccc2c(c1)OCCO2 | ? | 6.1% | 4.1% | / | / | 5.9%
COc1ccc(NC(=O)Nc2cccs2)cc1Cl | 8.49µM* | ? | ? | / | / | ?
C/C(=N\NC(=O)c1ccc2c(c1)OCO2)c1ccco1 | 9.53µM* | ? | 14.1% | 12.6µM* | ? | 0.794µM*
Cc1ccc2nc3c(c(N)c2c1)CCN3c1ccccc1 | 19µM* | 16.7% | -0.3% | -47.5% | 1.5% | 1.8%
Cc1ccsc1/C=N/NC(=O)c1c[nH]c2ccccc12 | 12µM* | 4.47µM* | ? | ? | -2.8% | 2.51µM*
O=C(Nc1ccc(NC(=O)C2CCCCC2)cn1)c1ccco1 | 1.69µM* | 0.708µM* | 0.651µM* | / | / | 0.447µM*
Cc1ccc(C(=O)c2cn(CC(=O)Nc3ccc4c(c3)OCCO4)c3nc(C)ccc3c2=O)cc1 | 3.9% | / | / | / | / | /
O=C(/C=C/c1cccs1)c1cc(Cl)ccc1O | ? | 4.9% | -2.6% | 1.3% | -1.7% | -1.6%
CCOC(=O)c1nc2sc3c(c2c(=O)[nH]1)CCC(C)C3 (centres undefined) | 16.9µM* | -4.6% | 1.2% | / | / | -1.9%
O=C(N/N=C/C(Br)=C/c1ccccc1)c1cccs1 | 1.51µM* | 2.24µM* | ? | / | -1.7% | 0.891µM*
O=C(N/N=C/c1ccc(F)cc1)c1c(O)c2ccccc2[nH]c1=O | -1.6% | 0.5% | 0.2% | / | / | -3.1%
O=C(Nc1cc(Cl)cc(Cl)c1)c1cnn2cccnc12 | -12.6% | 2.2% | 5.0% | 8.2% | 1.5% | 19.6%
CCOC(=O)CSc1nc2cc3c(cc2cc1C#N)OCO3 | 2.9% | ? | 23.1µM* | 12.6µM* | 0.9% | -29.7%
